Screening results as filed in PubChem.
An excerpt weighted towards active compounds, which were near 1.3% of everything screened.
OPRM1-OPRD1 ag: agonists of human mu-delta opioid receptor heterodimerization. activation, % at 9.3 µM. AID 504326. P35372+P41143. cells, OPRM1-OPRD1 heterodimerization, luminescence. 0.3% of 340,000 active; in the data active means activation above about 18%
Target sequence (P35372 whole entry, looked up): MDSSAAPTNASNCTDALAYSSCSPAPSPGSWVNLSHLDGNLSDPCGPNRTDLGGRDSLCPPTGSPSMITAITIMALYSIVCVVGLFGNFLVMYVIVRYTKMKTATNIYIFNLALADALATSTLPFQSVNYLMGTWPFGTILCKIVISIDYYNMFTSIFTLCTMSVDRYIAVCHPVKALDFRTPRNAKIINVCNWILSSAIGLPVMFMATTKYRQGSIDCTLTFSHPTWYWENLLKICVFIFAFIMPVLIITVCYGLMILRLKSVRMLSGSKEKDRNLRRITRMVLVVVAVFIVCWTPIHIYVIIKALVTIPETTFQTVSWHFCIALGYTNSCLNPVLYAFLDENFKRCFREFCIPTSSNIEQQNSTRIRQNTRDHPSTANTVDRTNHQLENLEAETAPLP
Target sequence (P41143 whole entry, looked up): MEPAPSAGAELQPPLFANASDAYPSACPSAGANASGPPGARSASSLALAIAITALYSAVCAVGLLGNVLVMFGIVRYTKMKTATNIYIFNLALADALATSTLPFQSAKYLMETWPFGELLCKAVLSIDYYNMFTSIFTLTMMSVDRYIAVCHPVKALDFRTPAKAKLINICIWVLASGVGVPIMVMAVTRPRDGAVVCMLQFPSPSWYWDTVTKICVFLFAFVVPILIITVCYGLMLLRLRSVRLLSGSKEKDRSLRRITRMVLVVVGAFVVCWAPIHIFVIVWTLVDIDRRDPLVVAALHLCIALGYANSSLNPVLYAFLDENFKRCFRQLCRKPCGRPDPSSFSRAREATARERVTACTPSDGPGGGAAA
HTR5A ag: activates human HTR5A in OPRM1-OPRD1 agonist counter-screen; HTR5A agonist assay, luminescence, cell-based; activation, % at 9.3 µM; AID 504692; 0.61% of 340,000 active; in the data active means activation mostly above about 9.5%, no sharp cut-off; inactive means mostly below about 7.6%
HTR5A inv ctr: counter-screen for OPRM1-OPRD1 inverse agonists: human HTR5A inverse agonism; P47898; HTR5A cell line, luminescence; inhibition, % at 9.3 µM; 0.083% of 340,000 active; AID 504634; in the data active means inhibition mostly above about 23%, no sharp cut-off; inactive means mostly below about 18%
PvdQ acylase: P. aeruginosa PvdQ acylase inhibition | purified PvdQ acylase, fluorescence plate reader | inhibition, % at 10 µM | 0.063% of 340,000 active; in the data active means inhibition above about 30%, passing the limit was not always enough
Yeast superoxide: lowers age-related superoxide in aged yeast cells; S. cerevisiae aged cells, superoxide DHE fluorescence; hits give low values; superoxide response (% of plate mean), % at 10 µM; 0.18% of 330,000 active; AID 2690;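 active means superoxide response under a set limit, about three screen SD below normal, cut at about 65% in these data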;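 further: yeast aged for seven days with compound at 30 °C before DHE staining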
MOR-DOR inv ag: mu-delta opioid heterodimer inverse agonism | 0.21% of 340,000 active | inhibition, % at 9.3 µM | AID 504357 | P35372+P41143 | cell-based MOR-DOR heterodimer luminescence; in the data active means inhibition above about 22%, passing the limit was not always enough
OPRM1-D1 inv cf: OPRM1-OPRD1 heterodimer inverse agonism, confirmation. shares compounds with MOR-DOR inv ag. cells expressing OPRM1/OPRD1 heterodimer, luminescence. inhibition, % at 9.3 µM. 20% of 580 active. AID 504900; in the data active means inhibition above about 32%
HTR5A inv ctr2: counter-screen for OPRM1-OPRD1 inverse agonists: human HTR5A inverse agonism | inhibition, % at 9.3 µM | AID 504914 | 580 tested, under 10 active | HTR5A-expressing cells, luminescence | shares compounds with MOR-DOR inv ag; call rule not given here
Each line names hits and unclear results; the compound was inactive in the other large screens (follow-up assays come after a bar, where shown).

Cc1onc(-c2ccccc2)c1C(=O)N/N=C/c1ccc(O)c([N+](=O)[O-])c1	none
CCOC(=O)c1c(C)[nH]c(C(=O)CSc2nc(C)cc(C)n2)c1C	none
CCCN1CCC(=NNc2ccc(C(=O)O)cc2)CC1	MOR-DOR inv ag 37.0 | OPRM1-D1 inv cf inactive | HTR5A inv ctr2 inactive
O=C1OCc2cccc3cccc1c23	none
CCOC(=O)c1[nH]c(C)c(C(=O)Nc2ccc(F)cc2)c1C	none
COc1ccc(S(=O)(=O)N=Nc2c(O)[nH]c3ccccc23)cc1	MOR-DOR inv ag 45.0 | OPRM1-D1 inv cf inactive | HTR5A inv ctr2 inactive
Cc1cc(NS(=O)(=O)c2ccc(NC(=O)COc3ccc(Cl)c(C)c3)cc2)no1	none (no result: Yeast superoxide)
COc1ccc(C2N=C(c3ccccc3)C(C)(C)N2O)cc1 (stereo unspecified)	MOR-DOR inv ag 43 | OPRM1-D1 inv cf inactive | HTR5A inv ctr2 inactive
Cc1ccc(OCCCN2C(=O)C(=O)c3cccc(C)c32)cc1	MOR-DOR inv ag 45.0 | OPRM1-D1 inv cf inactive | HTR5A inv ctr2 inactive
COc1ccc(S(=O)(=O)NNc2nc(C)cc(C)n2)cc1[N+](=O)[O-]	MOR-DOR inv ag 46 | OPRM1-D1 inv cf 54 | HTR5A inv ctr2 inactive
Cc1cc(C)c2c(N)c(C(=O)NN)sc2n1	none
COc1cccc(NC(=O)CN(C)C(=O)[C@@H]2CCCN2C(=O)c2cccs2)c1	none
COCc1cc(C)nc2sc(C(=O)N3CCCCC3)c(N)c12	MOR-DOR inv ag 39 | OPRM1-D1 inv cf inactive | HTR5A inv ctr2 inactive
CCC1=NC(c2ccc(Br)cc2)N(O)C1(C)C (stereo unspecified)	MOR-DOR inv ag 33 | OPRM1-D1 inv cf inactive | HTR5A inv ctr2 inactive
CC(C)c1ccc(O)c(NC(=S)NC(=O)c2cccnc2)c1	MOR-DOR inv ag 43 | OPRM1-D1 inv cf 32 | HTR5A inv ctr2 inactive
O=C(c1ccc(Cl)cc1)c1cccc(O)c1	none (no result: Yeast superoxide)
Cc1cccc2c1N(CCOc1ccc(C(C)(C)C)cc1)C(=O)C2=O	MOR-DOR inv ag 35.6 | OPRM1-D1 inv cf inactive | HTR5A inv ctr2 inactive
CCN1C(N(C)CCc2cccs2)=N[C@@H](c2ccccc2)C(C(=O)OC)=C1C	none
CNC(=O)Cn1ncc2c(C)n(Cc3ccc(C)cc3)c(C)c2c1=O	none
CC(C)NC(=O)CN1C(=O)C(=O)c2ccccc21	MOR-DOR inv ag 46.8 | OPRM1-D1 inv cf inactive | HTR5A inv ctr2 inactive
COc1ccc2nc(SCC(=O)NCc3ccc(S(N)(=O)=O)cc3)[nH]c2c1	none
Cc1cccn2c(=O)c3cc(C(=O)NCc4ccco4)c(=N)n(CCc4ccccc4)c3nc12	none
COc1cccc(CNS(=O)(=O)c2c(C)[nH]c(C)c2C(=O)N2CCCC2)c1	none
C=CCSc1cc(C)nc2c(-c3ccc(Cl)cc3)c(C)nn12	MOR-DOR inv ag 28 | OPRM1-D1 inv cf inactive | HTR5A inv ctr2 inactive
OCC1OC(Oc2c[nH]c3ccccc23)C(O)C(O)C1O (stereo unspecified)	MOR-DOR inv ag 57.9 | OPRM1-D1 inv cf inactive | HTR5A inv ctr2 inactive
COc1ccc(-c2cccc3c2NC(=O)C3=O)cc1OC	MOR-DOR inv ag 64 | OPRM1-D1 inv cf 42 | HTR5A inv ctr2 inactive
O=C(c1ccc(Cl)cc1)c1ccc(Oc2cc(NN3CCCCC3)c([N+](=O)[O-])cc2[N+](=O)[O-])cc1	none
Cc1ccc(OCC(O)Cn2c3ccccc3c3ccccc32)cc1 (stereo unspecified)	none
Cc1ccc(C(C)C)c(OCCCN(C)Cc2ccccc2)c1	none
CS(=O)(=O)CCC(C(=O)Nc1ccc2c(c1)OCO2)N1Cc2ccccc2C1=O (stereo unspecified)	none
CC1Cc2cc(S(=O)(=O)N3CCC(C(=O)N(C)Cc4ccco4)CC3)ccc2N1C(=O)C1CCC1 (stereo unspecified)	none
Cc1ccc(N/N=C/c2cccnc2)cc1	MOR-DOR inv ag 52.5 | OPRM1-D1 inv cf inactive | HTR5A inv ctr2 inactive
COc1ccc(S(=O)(=O)N2CCOC2CNC(=O)C(=O)NCc2ccc(F)cc2)cc1OC (stereo unspecified)	none
CCOC(=O)c1ccc(CC(=O)c2oc3cc(O)ccc3c2C)o1	MOR-DOR inv ag 34.5 | OPRM1-D1 inv cf inactive | HTR5A inv ctr2 inactive
CC(C)(C)C(=O)NC(=S)NNC(=O)c1ccc(Cl)cc1Cl	MOR-DOR inv ag 38.5 | OPRM1-D1 inv cf inactive | HTR5A inv ctr2 inactive
OC1=C(O)c2nc3ccccc3nc21	MOR-DOR inv ag 83.9 | OPRM1-D1 inv cf 73.2 | HTR5A inv ctr2 inactive
Cc1cccc(N2CCN(C(=O)c3c(Cl)cnn3C)CC2)c1C	none
CCCNCC1C(Oc2ccc(Cl)cc2Cl)C(=O)N1c1cccc(C)c1C (stereo unspecified)	none
CN(C)CC(=O)c1ccc(-c2ccccc2)cc1	MOR-DOR inv ag 33.5 | OPRM1-D1 inv cf inactive | HTR5A inv ctr2 inactive
O=c1[nH]c(-c2ccccn2)nc2sc(-c3ccccc3)cc12	MOR-DOR inv ag 33.0 (no result: Yeast superoxide) | OPRM1-D1 inv cf inactive | HTR5A inv ctr2 inactive
CC(C)CN(C)C(=O)CCc1nnc(Cc2cccc(C(F)(F)F)c2)o1	none
CC1(C)CC(=O)CC(C2(O)C(=O)N(Cc3ccccc3)c3ccccc32)O1 (stereo unspecified)	MOR-DOR inv ag 34.1 | OPRM1-D1 inv cf inactive | HTR5A inv ctr2 inactive
Cc1cccc(NC(=S)NNc2ncc(C(F)(F)F)cc2Cl)c1	MOR-DOR inv ag 45.0 | OPRM1-D1 inv cf 32.9 | HTR5A inv ctr2 inactive
CCCN1CCC(=NNC(=O)c2ccc(Br)o2)CC1	none
CCC(CC)C(=O)Nc1nnc(S(=O)(=O)N2CCCC2)s1	none
Cn1ccnc1Sc1cc(NCCCO)c([N+](=O)[O-])c2nonc12	MOR-DOR inv ag 37 | OPRM1-D1 inv cf inactive | HTR5A inv ctr2 inactive
CN(CC(=O)Nc1ccc(F)c(F)c1F)C(=O)C1COc2ccccc2O1 (stereo unspecified)	none
O=c1c2cc(Cl)ccc2[nH]c(=S)n1Cc1ccccn1	MOR-DOR inv ag 72 | OPRM1-D1 inv cf 55 | HTR5A inv ctr2 inactive
O=C(NCCCNC(=O)c1ccccc1)c1ccccc1	none (no result: OPRM1-OPRD1 ag, HTR5A ag, HTR5A inv ctr, PvdQ acylase, MOR-DOR inv ag)
COc1ccc(N=C2C(=O)Nc3ccc(C)c(Br)c32)cc1	MOR-DOR inv ag 70 | OPRM1-D1 inv cf inactive | HTR5A inv ctr2 inactive
CCn1nc([N+](=O)[O-])c(C(C#N)c2nc3cc(C(F)(F)F)ccc3s2)c(Cl)c1=O (stereo unspecified)	MOR-DOR inv ag 31 | OPRM1-D1 inv cf inactive | HTR5A inv ctr2 inactive
COc1ccc(NC(=O)CSCC(=O)Nc2cccc3ncccc23)cc1	none
CCOc1ccc(Nc2ccc(N)c(S(=O)(=O)O)c2)cc1	none (no result: Yeast superoxide)
